Hit rate of the full screen: of about 370,000 compounds, about 3,800 (1%) were called active. No stated cut-off is given here; in the data, active means activation above about 7.8%; inactive means the rest. For the sample, actives were picked, then their nearest neighbours and some compounds at random.
Test: SMARCA2 (BRM) function activators, primary screen, cell-based, luminescence, high throughput (AID 652017);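 further: 0% = vehicle wells and 100% = reference activator wells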
Conditions: MG213 cells, MMTV-luciferase reporter, dexamethasone, overnight; at 9.1 µM; hits give high values

Row | SMILES | activation
1 | O=C(c1cccc(C(F)(F)F)c1)N1CC[C@H]2[C@H](CCCN2Cc2cc(F)cc(F)c2)C1 | -1.61% (inactive)
2 | COc1ccc2oc(N)c(C=O)c(=O)c2c1 | 0.14% (inactive)
3 | CCCCN1CCN(C(=O)c2ccc3c(c2)NC(=O)C(C)(C)O3)CC1 | 2.59% (inactive)
4 | Cc1ccc(O)c(CNc2nc3ccccc3n2C)c1 | 9.3% (active)
5 | C1=C(CCNc2ncnc3c2cnn3-c2ccccc2)CCCC1 | 10.2% (active)
6 | Cc1ccc(CNC(=O)COc2ccc(S(=O)(=O)NC(C)C)cc2)cc1 | -3.1% (inactive)
7 | O=C(c1cc(COc2ccc(F)cc2F)on1)N1CCOCC1 | 2.32% (inactive)
8 | CCCSC(=S)NC1CCS(=O)(=O)C1 (centres undefined) | 8.13% (active)
9 | O=C(OCC(=O)c1cccs1)c1ccc([N+](=O)[O-])o1 | -0.97% (inactive)
10 | CS(=O)(=O)N1CCN(C(=O)CSc2ccccc2)CC1 | -2.96% (inactive)
11 | Cc1ccc(-n2cc3ccc([N+](=O)[O-])cc3n2)cc1 | 3.85% (inactive)
12 | CCOC(=O)C(C)n1cnc2c(nnn2-c2cccc(OC)c2)c1=O (centres undefined) | 9.14% (active)
13 | CC1(C(=O)NS(=O)(=O)C2CC2)CCCN(C(=O)CSc2ccccc2)C1 (centres undefined) | 10.6% (active)
14 | CCOC(=O)C1=C(C)NC2=C(C(=O)CC(C)(C)C2)C1c1ccc2c(c1)OCO2 (centres undefined) | -5.79% (inactive)
15 | O=C(COC(=O)c1cccnc1Cl)NC12CC3CC(CC(C3)C1)C2 | -0.27% (inactive)
16 | O=C(NC1=NCCS1)c1ccc(Cl)s1 | 3.86% (inactive)
17 | COCOc1cccc(CN2CCC(C)(Oc3ccc(SC)cc3)C2)c1 (centres undefined) | -2.3% (inactive)
18 | O=C(NCCCn1ccnc1)c1cc2c(s1)CCCC2 | -1.02% (inactive)
19 | O=C(Nc1cccc(Cl)c1)OC1CC2CC1[C@H]1CCCCN1[C@H]2Cc1ccccc1 (some centres undefined) | -2.01% (inactive)
20 | COc1cccc(NS(=O)(=O)c2ccc(-c3coc(C)n3)cc2)c1 | -3.45% (inactive)
21 | O=C(Nc1nc2ccc(Cl)cc2s1)c1cc(-c2ccc(Cl)cc2)nc2ccccc12 | -3.62% (inactive)

Row | SMILES | activation
22 | Cc1cc(C)n2c(Nc3c(C)cccc3C)c(CCc3ccccc3)nc2n1 | 0.46% (inactive)
23 | COC(=O)C1CN(CCc2ccccc2)CCS(=O)(=O)N1Cc1ccc(F)cc1 (centres undefined) | 0.54% (inactive)
24 | COC(=O)[C@]12C[C@H](CC(=O)NCc3ccccc3)C(=O)N(CCC3=CCCCC3)C1=C[C@H](C(C)C)O[C@@H]2C1CC1 | 0.2% (inactive)
25 | O=S(=O)(c1ccc(F)cc1)n1ccc(-c2cnc(-c3ccccc3)s2)n1 | 0.36% (inactive)
26 | Cc1ccccc1C(=O)O | -3.71% (inactive)
27 | Cc1ccc(S(=O)(=O)CC(=O)Nc2c(C)n(C)n(-c3ccccc3)c2=O)cc1 | -1.75% (inactive)
28 | COc1cccc(N(C)C(=O)[C@@H](C)[C@@H](O)c2ccc3ccccc3c2)c1 | -2.05% (inactive)
29 | CN(C)S(=O)(=O)c1ccc2oc(SCC(=O)Nc3ccccc3F)nc2c1 | 12% (active)
30 | Cc1cc(=O)[nH]c(Nc2cccc(Br)c2)n1 | -1.71% (inactive)
31 | COc1ccc(C(=O)OCCN(C)C2CN(Cc3cn(Cc4cccc(C)c4)nn3)S(=O)(=O)C2)cc1OC (centres undefined) | -0.46% (inactive)
32 | COCn1c(COc2ccccc2)nc2ccccc21 | 9.21% (active)
33 | CCCCCCCCNS(=O)(=O)/C=C/c1cc(C)ccc1CNC(=O)OC(C)(C)C | -5.6% (inactive)
34 | CC(C)n1c(NCc2c[nH]c3ccccc23)nc2ccccc21 | -2.21% (inactive)
35 | CC(=O)c1sc(N/N=C\c2ccc(C)cc2)nc1C | 13.4% (active)
36 | O=C(Nc1ccc2c(c1)CCC2)c1ccc(Br)s1 | 9.61% (active)
37 | Cn1c(SCC(=O)Nc2cccc(NC(=O)c3cccs3)c2)nnc1-c1ccncc1 | 2.18% (inactive)
38 | CCOC(=O)c1c(C)[nH]c(C2=NNC(=NC(C)COC)SC2)c1C (centres undefined) | 10.5% (active)
39 | Cc1cccc(-n2c(O)c(C=Nc3ccccc3N)c(=O)[nH]c2=O)c1 | 9.92% (active)
40 | COc1ccc(C)cc1NC(=O)c1cc(-c2ccccc2)nc2c1cnn2C(C)C | -4.75% (inactive)
41 | COc1ccc(S[C@]2(C(=O)N(C)C)CC(=O)N(c3ccc(OC)cc3)[C@@H]2c2ccc(OC)cc2)cc1 | 2.23% (inactive)
42 | CCC(=O)Nc1ccc2c(c1)C(=O)N(C)[C@H]1CC[C@H](CC(=O)NCCOC)O[C@@H]1CO2 | -1.86% (inactive)

Row | SMILES | activation
43 | O=C(CCC(=O)c1cccs1)NC1CCCCCC1 | -4.41% (inactive)
44 | COc1ccccc1C(=O)N1CCNC(=O)C1CC(=O)Nc1ccc(Cl)cc1 (centres undefined) | -0.22% (inactive)
45 | O=C(c1cc(-c2ccc(O)cc2)on1)N1CCOCC1 | 10.1% (active)
46 | COc1ccc(CN2C(=O)N3Cc4cc(OC)ccc4C3CS2(=O)=O)cc1 (centres undefined) | -5.55% (inactive)
47 | CCCCn1c(SCC(=O)NCC2CCCO2)nc2ccc(N3CCOCC3)cc2c1=O (centres undefined) | -3.78% (inactive)
48 | COC(=O)C(C)n1cnc2c(nnn2-c2ccc(F)cc2)c1=O (centres undefined) | 2.24% (inactive)
49 | COc1cccc(/C=C/C(=O)Nc2ccc3c(c2)OCCO3)c1 | 5.29% (inactive)
50 | CCOc1ccc(-c2c(C)n([O-])c3c([n+]2=O)CCCC3)cc1 | 0.92% (inactive)
51 | O=C(NCCc1c[nH]c2ccccc12)OCc1cn(-c2c(F)cccc2F)nn1 | -1.59% (inactive)
52 | Cc1c(C(C)c2ccccc2O)[nH]c2ccccc12 (centres undefined) | -2.39% (inactive)
53 | O=C(CSc1nc2ccccc2s1)NN=Cc1ccc(O)cc1O | -6.37% (inactive)
54 | O=C(c1c[nH]c2ccccc12)N1CCC(Oc2cccnc2)CC1 | 3.83% (inactive)
55 | CCOc1ccc(N(CC(=O)Nc2c(C)n(C)n(-c3ccccc3)c2=O)S(=O)(=O)c2ccc(Cl)s2)cc1 | 3.83% (inactive)
56 | Cc1ccc(NC(=O)CN2CCC3(O)CCCCC3C2c2ccc3c(c2)OCO3)c(C)c1 (centres undefined) | 0.08% (inactive)
57 | COc1ccc(S(=O)(=O)NC(=O)C2(C)CCN2C(=O)c2ccccc2CCc2ccccc2)cc1 (centres undefined) | -0.47% (inactive)
58 | CC(=O)Oc1ccc(C(=O)Nc2nccs2)cc1 | 9.12% (active)
59 | Cc1cccc(C(=O)Nc2ccc(C(=O)/C=C/c3cccs3)cc2)c1 | 7.01% (inactive)
60 | COCCCNC(=O)C[C@H]1C[C@@]2(C(=O)OC)C(=C[C@H](C(C)(C)C)O[C@@H]2C)N(Cc2ccc(Cl)cc2Cl)C1=O | -4% (inactive)
61 | CCN(C(=O)[C@@H](C1CC1)[C@@H](O)c1ccc2ccccc2c1)c1ccccc1 | -7.28% (inactive)
62 | C=CCN1[C@@H](Cc2ccccc2)COc2cccc(N3CCSCC3)c2S1(=O)=O | -1.33% (inactive)
63 | CC(=O)c1ccc(S(=O)(=O)Nc2ccc(C(=O)NCC(c3ccccc3)N(C)C)cc2)cc1 (centres undefined) | 5.98% (inactive)

Row | SMILES | activation
64 | COC(=O)C1=C(C)N(Cc2ccc(F)cc2)C(=S)NC1c1cccc(Cl)c1 (centres undefined) | -3.14% (inactive)
65 | COc1cccc(-c2nc3cc(C)ccc3o2)c1 | 7.97% (active)
66 | CCn1c(SCC(C)=O)nc2sc3c(c2c1=O)CCCC3 | -0.23% (inactive)
67 | COc1cc(/C=N/NC(=O)Nc2ccccc2)ccc1OCCOc1ccccc1C | -2.07% (inactive)
68 | O=C(COc1cc(Cl)c(Cl)cc1Cl)NC(=O)NC1CCCC1 | -2.73% (inactive)
69 | COC(=O)CCC(=O)N1CCCC(CO)(Cc2ccccc2)C1 (centres undefined) | 3.15% (inactive)
70 | O=C(CSc1nc2ccccc2o1)N1CCN(c2ccc(Cl)cc2)CC1 | -2.94% (inactive)
71 | CCCc1cc(=O)oc2c(C)c(OC(C)C(=O)NCC(O)c3ccccc3)ccc12 (centres undefined) | -0.91% (inactive)
72 | Cc1ccsc1C(=O)N/N=C/c1ccc([N+](=O)[O-])cc1 | 11.6% (active)
73 | Cc1cc(C)c2nc3nc(C)cc(C)c3c(N)c2c1 | 22.7% (active)
74 | Cc1ccc(/C=N/NC(=O)C(NC(=O)c2ccccc2)c2n[nH]c(=O)c3ccccc23)cc1 (centres undefined) | -1.07% (inactive)
75 | Cc1nn(C(C)C(=O)NCCC2=CCCCC2)c(=O)c2nn(-c3ccccc3)c(C)c12 (centres undefined) | 0.01% (inactive)
76 | CC1(C)CC(=O)C=C(NCCCNC2CCCCC2)C1 | 10.6% (active)
77 | O=C(NC1CCCCN(Cc2cccc(C(F)(F)F)c2)C1=O)c1ccccc1I (centres undefined) | -2.23% (inactive)
78 | C/C(CC(=O)NC(C)(C)C)=N\NC(=O)c1ccco1 | 8.95% (active)
79 | Cn1c(-c2ccc(C(F)(F)F)cc2)cc2onc(-c3ccccc3)c2c1=O | 5.26% (inactive)
80 | COc1ccc(-c2nc3n(c(=O)c2C#N)CCS3)c(OC)c1 | -2.7% (inactive)
81 | CC1CC(C)CN(CCC(=O)Nc2ccc3c(c2)CCC3)C1 (centres undefined) | -0.27% (inactive)
82 | COc1ccc(-c2cc(C(=O)NC(Cc3c[nH]c4ccccc34)C(=O)O)c(C)o2)cc1OC (centres undefined) | 3.58% (inactive)
83 | CC(=O)Cn1ncc(N2CCOCC2)c(Br)c1=O | -2.3% (inactive)
84 | C=CCN1C(=O)[C@@H](CC(=O)N2CCN(C(=O)c3ccco3)CC2)[C@]2(C(=O)OC)CCCCC=C12 | -3.14% (inactive)

Source: PubChem BioAssay AID652017 (The Scripps Research Institute Molecular Screening Center, 2013)
